Assay outcomes from PubChem BioAssay.
The list is not random: actives were taken first. Their share in the collection is about 4.9%.
PP5 inh – blocks human protein phosphatase 5 activity; P53041; purified PP5c, OMFP substrate fluorescence; inhibition, % at 6.7 µM; 320,000 tested, 0.18% active; AID 1987;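 active = inhibition above the campaign's mean inhibition across all tested compounds plus 3 SD, cut at about 9.5% in these data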
Beta cell apopt – blocks beta cell apoptosis. 300,000 tested, 0.8% active. INS-1E cytokine-induced death, ATP luminescence, 48 h; percent of positive-control rescue, neutral wells zero. protection from apoptosis, % (test concentration not listed). AID 435005;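 active = Every replicate reaches about 75%, or at least half do and their mean reaches it too, limit read from the data; inconclusive = At least half of replicates reach the limit but their mean does not; inactive = Under half of replicates reach the limit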;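 also: higher means more ATP so stronger rescue from cytokine killing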
CSC inhib – cancer stem cell inhibition. 300,000 tested, 1.1% active. cancer stem cell-like cells viability, luminescence. inhibition, % at 7.5 µM; in the data active = inhibition above about 75%; inconclusive = no clear call, values can overlap the other calls; tested in HMLE shEcad cells
PP1 inh – counter-screen for PP5 inhibitors: inhibitors of human PP1-alpha | purified PP1alpha, OMFP fluorescence | P62136 | 320,000 tested, 0.9% active | inhibition, % at 6.7 µM;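 active = inhibition above the mean inhibition of all tested compounds plus 3 SD, computed separately for each screening campaign, cut at about 15% in these data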
Target sequence (P62136 whole entry, looked up): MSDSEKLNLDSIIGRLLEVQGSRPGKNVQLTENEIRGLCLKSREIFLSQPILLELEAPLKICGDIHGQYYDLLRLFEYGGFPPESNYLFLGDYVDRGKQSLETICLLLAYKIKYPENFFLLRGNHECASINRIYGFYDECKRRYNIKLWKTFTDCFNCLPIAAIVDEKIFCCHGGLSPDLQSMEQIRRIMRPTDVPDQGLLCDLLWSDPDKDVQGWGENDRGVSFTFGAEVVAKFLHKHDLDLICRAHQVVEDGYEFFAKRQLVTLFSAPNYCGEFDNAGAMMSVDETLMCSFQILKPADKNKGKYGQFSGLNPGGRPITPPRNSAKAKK
Calb FLC – affects C. albicans growth with fluconazole. C. albicans CaCi-2 (fluconazole-resistant clinical isolate) + fluconazole, Alamar Blue growth, 48 h. growth inhibition, % (test concentration not listed). 300,000 tested, 0.57% active. AID 1979;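 active = growth inhibition above about 58% in most replicates, limit read from the data, passing the limit was not always enough; inconclusive = exactly half the replicates above a set limit; inactive = most replicates below a set limit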;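 also: all wells also contain fluconazole at 8 µg/ml as a sub-toxic cotreatment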
Mdm2-MdmX inh – inhibitors of human Mdm2/MdmX interaction | O15151+Q00987 | SaOS-2 split-luciferase Mdm2/MdmX complementation, luminescence | inhibition, % at 8 µM | 330,000 tested, 3% active;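 active = inhibition of at least 50% at 8 µM in the primary screen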
Hits are given with their value; - = inactive; ? = inconclusive; . = not tested or not shown.

SMILES	PP5 inh	Beta cell apopt	CSC inhib	PP1 inh	Calb FLC	Mdm2-MdmX inh
Cc1onc(-c2c(F)cccc2Cl)c1C(=O)NNC(=O)C1CCN(Cc2ccccc2)CC1	-	-	-	-	92	-
COc1cccc(/C=N/Nc2snc(SC)c2C#N)c1O	-	100.7	-	-	-	-
Oc1c(CN2CCOCC2)cc(COCc2ccccc2)c2cccnc12	-	98	-	16	83	.
COC(=O)c1cc(-c2ccc(F)cc2)n(-c2ccccc2)n1	-	-	-	-	-	-
C=CCn1c(COc2ccccc2-c2ccccc2)nnc1SCC(=O)NC(=O)NCc1ccco1	-	-	-	16	-	-
O=[N+]([O-])c1cccnc1N1CCN(Cc2ccc3c(c2)OCO3)CC1	-	-	-	-	-	-
CCC(=O)c1ccc(OCC(=O)N2CCN(S(=O)(=O)c3ccc(Cl)s3)CC2)cc1	-	-	.	-	.	-
O=C(Nc1ccc2nc3n(c(=O)c2c1)CCCC3)c1cccc([N+](=O)[O-])c1	-	-	-	-	-	-
Cc1cc(C)c(S(=O)(=O)N2CCCOC2CNC(=O)C(=O)NCc2ccco2)c(C)c1 (configuration not stated)	-	-	-	-	?	-
COc1cccc(-c2sc3ccc(OC)cc3c2C#CC(C)(C)O)c1	-	-	118	-	.	-
Cc1ccc(NC(=O)C2C(C(=O)O)C3C=CC2C32CC2)cc1 (configuration not stated)	-	-	-	-	79	-
COc1ccc(C(=O)/C=C2/C(=O)Nc3ccccc32)cc1OC	-	-	-	-	-	-
CN(C)c1cccc(C(=O)N2CCCC(CCC(=O)N3CCN(c4ccccn4)CC3)C2)c1 (configuration not stated)	-	-	-	-	-	-
O=C(Nc1cccc(S(=O)(=O)Nc2ccc(Cl)cc2)c1)c1ccc(Cl)nc1	-	78.7	-	-	-	-
Cc1ccc(S(=O)(=O)N2C(=O)CCC2C(=O)O/N=C(\N)c2ccccc2)cc1 (configuration not stated)	-	-	-	-	-	-
Cc1cc(C)c[n+](C(C)C(=O)c2ccc(-c3ccccc3)cc2)c1 (configuration not stated)	-	93	-	-	-	-
Cc1cc(-c2nnc3sc(C4CCCCC4)nn23)n[nH]1	-	-	.	-	-	-
COCc1c(C(C)C)nc(C(C)C)c(/C=C/[C@@H](O)C[C@@H](O)CC(=O)O)c1-c1ccc(F)cc1	-	-	106	-	112	.
Cc1ccc(C)c(N2CCN(C(=O)CCc3nc(-c4ccc(Br)cc4)no3)CC2)c1	.	.	.	.	.	-
N=C(N)SCc1ccc(Cl)cc1Cl	-	-	-	15.2	-	-
CN(C)c1ccc(C(=S)N2CCCC2)cc1Br	-	-	-	-	-	-
O=c1c2cc(Br)ccc2nc(-c2ccc([N+](=O)[O-])cc2)n1O	-	-	-	-	110	-
Cc1cc(C)nc(-n2nc(C)cc2Nc2ccccc2)n1	-	85	-	-	-	-
O=C(C[C@H]1C[C@H](C(=O)N2CCCCC2)[C@@]2(CCc3ccccc3)c3[nH]c4ccc(Cl)cc4c3CCN2C1=O)NCc1ccco1	.	.	.	.	.	-
Cc1ccc(-c2nnn(CC(=O)N3CCCCC3)n2)cc1	-	-	-	-	-	-
SMILES	PP5 inh	Beta cell apopt	CSC inhib	PP1 inh	Calb FLC	Mdm2-MdmX inh
O=C(N/N=C/c1cc(Cl)ccc1O)c1cccnc1	-	86	-	-	-	-
Cn1nnnc1Sc1ncnc2scc(-c3ccccc3C(F)(F)F)c12	-	-	-	-	.	-
CC1=C(C)/C(=N\OS(=O)(=O)c2ccc(C)cc2)C=CC1=O	-	106	89	-	.	.
Oc1ccccc1C1CCCCC1c1ccccc1 (configuration not stated)	-	-	75.6	-	-	.
Cc1ccc(OCCCN2C(=O)C(=O)c3cc(C)ccc32)cc1	-	-	-	17	-	-
Cc1ccc(N2C(=O)N(CC(=O)N3c4ccccc4CC3C)C(=O)C2C)cc1 (configuration not stated)	.	.	.	.	.	-
Cc1ccc(F)cc1NC(=O)c1cnccn1	-	-	-	-	-	-
CN(C)CCCNc1ccc(-c2cc(Nc3cccc(Cl)c3)ncn2)cn1	-	-	81	-	-	-
